Test results: PubChem BioAssay (NCI)
About 79,000 compounds went through this panel and 15% of them were active in at least one assay; those are over-represented in the sample as a whole. A number with no mark means an inactive call. Activity calls are given as the source filed them. Rule as the data show it: active = growth inhibition above about 70%; inactive = the rest.

Assay: NCI Yeast Anticancer Drug Screen. Data for the mlh1 strain (AID 171);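 also: 0% = growth of vehicle-treated control cultures of the same strain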
Details: S. cerevisiae mlh1 strain growth inhibition, hits give high values
Experimental: Growth inhibition of yeast strains with defined genetic alterations is measured as a screen for potential anti-cancer activity. Selected strains with alterations in DNA damage repair or cell cycle control were exposed to compounds and growth inhibition was measured relative to vehicle treated controls. The strain used in this assay is mlh1

Row | Compound | growth inhibition (at 1.2 µM) | growth inhibition (at 3.7 µM) | growth inhibition (at 11.0 µM) | growth inhibition (at 33.0 µM) | growth inhibition (at 100.0 µM)
1 | CC(C)(C)c1ccc2c(c1)C(=O)c1ccccc1C2=O | -15% | -10% | -10% | -10% | 12%
2 | NC(N)=NS(=O)(=O)c1ccc(Nc2c3ccccc3nc3c(C(=O)NC(CO)(CO)CO)cccc23)cc1 | -1% | 0% | 0% | 0% | 5%
3 | CN1CCN(C(=O)c2cccc3cccc(C(=O)O)c23)CC1 | 8% | 9% | 10% | 29% | 100% (active)
4 | CCCCCCC1OCC(O)C(OCCCC)O1 (stereo not given) | 0% | -1% | 0% | 1% | 6%
5 | COc1cc(NCCCCNCC(C)(C)C)c2ncccc2c1 | -3% | -1% | 5% | 12% | 16%
6 | Cc1cccc(/C=N/NC(=S)NC2CCCCC2)n1 | -6% | -4% | -3% | 12% | 8%
7 | NC(CS)C(=O)NCCNc1ccc(NCCNC(=O)C(N)CS)c2c1C(=O)c1c(O)ccc(O)c1C2=O (stereo not given) | -34% | -35% | -33% | 85% (active) | 62%
8 | COc1ccc(C(OCC2OC(n3cnc4c(=O)n(Cc5ccccc5[N+](=O)[O-])nnc43)C(O)C2O)(c2ccccc2)c2ccc(OC)cc2)cc1 (stereo not given) | -8% | -2% | -2% | 3% | -4%
